Experimental data from PubChem BioAssay (NCI).
The panel holds about 83,000 compounds, 20% with a hit somewhere; the sample as a whole holds those more often.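 Plates (96-well) were seeded with cells, treated with compound at one concentration, and incubated for 48 hours before percent growth was determined.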 Values without a mark were called inactive. Calls of active or inactive are those of the source. Rule for the calls: active = growth percent below 10; inactive = the rest.

The compounds below were run on NCI/ADR-RES ovarian (assay: NCI-60 one-dose screen, 48 h (100 = growth as untreated, 0 = no growth, -100 = all killed)). Conditions: 10 µM unless noted.

Compared with `COc1cccc(-c2nc3sccn3c2-c2ccnc(NCCCNS(=O)(=O)c3c(Cl)cccc3Cl)c2)c1`, `COc1cccc(-c2nn(C(C)(C)C)cc2-c2ccnc(NCCCNS(=O)(=O)c3ccc(C)cc3)c2)c1` is higher in growth: 29.9% for the first, 98.4% for the second.

Going from `CC1=NN(c2nc(-c3ccc(Cl)cc3)c(C#N)c(N3CCOCC3)n2)C(=O)C1` to `N#Cc1c(-c2ccc(Cl)cc2)nc(N/N=C/c2cccc(Br)c2)nc1N1CCOCC1`, the growth falls from 96.1% to 90.6%.

Compared with `Cc1nc2c3c(-c4ccccc4)c(-c4ccccc4)oc3ncn2n1`, `O=C1CC(=NCC(=O)n2c(-c3ccccc3)nc3ccccc32)NN1` is higher in growth: 94.1% for the first, 99.5% for the second.

Compared with `C=CC(=O)Nc1cccc(-c2nc(SC)nc(NCc3ccccc3)c2C#N)c1`, `CSc1nc(NCc2ccccc2)c(C#N)c(-c2cccc([N+](=O)[O-])c2)n1` is higher in growth: 48.3% for the first, 95.2% for the second.

Going from `N#Cc1c(N)n(CCNC(=O)c2ccccc2)c2nc3ccccc3nc12` to `CC(C)c1c(C(=O)c2ccccc2)c(-c2ccccc2)c(-c2ccc(F)cc2)n1CC[C@@H](O)C[C@@H](O)CC(=O)O`, the growth falls from 87.7% to 48.9%.

Compared with `C=C(C)[C@@H]1CC[C@]2(C(=O)OC)CC[C@]3(C)[C@H](CC[C@@H]4[C@@]5(C)C/C(=C/c6cccc(I)c6)C(=O)C(C)(C)[C@@H]5CC[C@]43C)[C@@H]12`, `CC1(C)CC[C@]2(C(=O)Nc3ccccn3)CC[C@]3(C)C(=CC[C@@H]4[C@@]5(C)C/C(=C/c6cccnc6)C(=O)C(C)(C)[C@@H]5CC[C@]43C)[C@H]2C1` is lower in growth: 94.1% for the first, 42.2% for the second.

Compared with `Cc1c(/C=C/[N+](=O)[O-])ccc2c1[nH]c1ccccc12`, `CC(C)n1c(/C=C/[C@@H](O)C[C@@H](O)CC(=O)O)c(-c2ccc(F)cc2)c2ccccc21` is lower in growth: 108% for the first, 22.1% for the second.

First: COc1cc(/C=C/c2cc(O)c3cc(C(C)=O)c(=O)oc3c2)cc2c1O[C@]1(C)CC[C@@H](O)C(C)(C)[C@H]1C2
Second: COc1cc(/C=C/C(=O)c2ccc(O)c(CN3CCN(c4cc5c(cc4F)c(=O)c(C(=O)O)cn5C4CC4)CC3)c2)cc(OC)c1OC
The growth of the first is higher: 83.6% for the first, 54.6% for the second.

Going from `C=CCSSc1ncnc2c1ncn2C1OC(CO)C(O)C1O` (centres undefined) to `Nc1nc2ncc(CCNc3ccc(C(=O)O)cc3)nc2c(=O)[nH]1`, the growth rises from 28.4% to 115%.

Compared with `COc1cc2nc(N3CCCC3)nc(NCc3ccccc3)c2cc1OC`, `COc1cc2nc(N3CCCC3)nc(Nc3ccccc3)c2cc1OC` is lower in growth: 72.4% for the first, 18.4% for the second.

Compared with `CC[C@H]1OC(=O)[C@H](C)[C@@H](O[C@H]2C[C@@](C)(OC)[C@@H](O)[C@H](C)O2)[C@H](C)[C@@H](O[C@@H]2O[C@H](C)C[C@H](N(C)C)[C@H]2O)[C@](C)(O)C[C@H](C)CN(C)[C@H](C)[C@@H](O)[C@]1(C)O`, `COC(=O)[C@]12CCC(C)(C)C[C@H]1[C@H]1C(=O)C[C@@H]3[C@@]4(C)c5c([nH]c6ccccc6c5=O)C(C)(C)[C@@H]4CC[C@@]3(C)[C@]1(C)CC2` is lower in growth: 95.2% for the first, 49.6% for the second.

Compared with `CSc1nc(NCCN2CCOCC2)c(C#N)c(-c2cccc([N+](=O)[O-])c2)n1`, `COc1ccc(Nc2nc(SC)nc(-c3cccc([N+](=O)[O-])c3)c2C#N)cc1` is lower in growth: 95.7% for the first, 57.9% for the second.

Compared with `N#CCCN=Nc1c(O)[nH]c2ccc([N+](=O)[O-])cc12`, `CC1=CC(=NN=c2cc(C)n([O-])c(C)c2)C=C(C)[N+]1=O` is higher in growth: 104% for the first, 111% for the second.

Compared with `CC[C@@H]1O[C@H](O[C@@H](c2cnc[nH]2)[C@H](NC(=O)c2nc([C@H](CC(N)=O)NC[C@@H](N)C(N)=O)nc(N)c2C)C(=O)N[C@H](C)[C@H](O)[C@H](C)C(=O)N[C@@H](C(=O)NCCc2nc(-c3nc(C(=O)NCCCCN=C(N)N)cs3)cs2)[C@@H](C)O)[C@H](O[C@@H]2O[C@H](CO)[C@H](O)[C@H](OC(N)=O)[C@@H]2O)[C@H](C)[C@@H]1C`, `CC(C)(O)c1cn(CCCCN2C(=O)C(=O)c3ccccc32)nn1` is higher in growth: 20.1% for the first, 99.9% for the second.

First: CCCN1CCN(c2ccc3nc(-c4ccc5nc(-c6ccc(OCC)cc6)[nH]c5c4)[nH]c3c2)CC1
Second: COc1ccc(-c2nc3ccc(-c4nc5ccc(N6CCN(c7ccncc7)CC6)cc5[nH]4)cc3[nH]2)cc1OC
The growth of the first is lower: 41.7% for the first, 96.9% for the second.

Compared with `CCCCCCCCCCCCC[N+](C)(C)Cc1ccccc1`, `O=C(O)c1ccc(N=CC(=O)c2ccc(-c3ccccc3)cc2)cc1` is higher in growth: 90.2% for the first, 94.9% for the second.

First: COc1ccc(/C=C/C(=O)c2ccc(O)c(CN3CCN(c4cc5c(cc4F)c(=O)c(C(=O)O)cn5C4CC4)CC3)c2)cc1
Second: O=C(/C=C/c1cccc(Cl)c1)c1ccc(O)c(CN2CCN(c3cc4c(cc3F)c(=O)c(C(=O)O)cn4C3CC3)CC2)c1
The growth of the first is lower: 43.1% for the first, 60.5% for the second.

First: O=S(=O)(Nc1ccc(OC(F)F)cc1)c1ccc(-c2cnc(C3CC3)o2)cc1
Second: N#C/C(=C\c1ccc(-c2cc(C(F)(F)F)ccc2Cl)o1)c1nc(-c2ccco2)cs1
The growth of the first is lower: 41.5% for the first, 106% for the second.

Going from `CCC(=O)c1ccc(Cl)s1` to `Cn1c(=O)c2c(nc3n(-c4ccc(Cl)cc4Cl)c(Sc4nc(-c5ccccc5)c(C#N)c(=O)[nH]4)cn23)n(C)c1=O`, the growth falls from 104% to 43.9%.

With `CCCOc1ccc2nc(NC(=O)OC)[nH]c2c1` the growth was -6.3% (active).
